This is an account of results in PubChem BioAssay AID1117283 (Broad Institute, 2014).

Measured potencies and affinities stand elsewhere. The source made the active and inactive calls.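 Rule for the calls: active = fluorescent signal decreased by at least 40%; inconclusive = no clear call, values can overlap the other calls; inactive = the rest, including activity opposite to the expected direction.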

The test in a line: inhibition of fibronectin matrix deposition – AH1F cells, Alexa488-fibronectin fluorescence, cherry-pick, set 2, dose response (AID 1117283).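 Note: AH1F fibroblasts given Alexa488-labelled fibronectin at 24 nM final.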 The following applies: AH1F fibroblasts, overnight; series mostly up to 35 µM.
Turning to `C[C@H](CO)N1C[C@H](C)[C@H](CN(C)C(=O)Nc2cccc3ccccc23)Oc2c(NC(=O)Nc3ccc(C(F)(F)F)cc3)cccc2C1=O`, the molecule was called inactive.

Consider `N#Cc1ccc(-c2ccc3c(c2)[C@@H]2[C@@H](CCN2S(=O)(=O)c2ccccc2F)[C@H](CO)N3)cc1`, for which the result was inactive.

`C[C@H]1CN([C@@H](C)CO)C(=O)c2cc(NC(=O)CCCN(C)C)ccc2O[C@@H]1CN(C)Cc1ccc(-c2ccccc2)cc1`: the outcome was inactive.

Take `CO[C@H]1CN(C)C(=O)c2ccc(NC(=O)c3ccc(-c4ccccc4)cc3)cc2OC[C@@H](C)NC[C@H]1C`: the outcome was inactive.

On to `CCOC(=O)c1nnn(-c2ccc(OC)cc2)c1N`, for which the molecule was called inactive.

With `Cc1ccccc1S(=O)(=O)N1CC[C@H]2[C@H](CO)Nc3ccc(-c4ccc(C#N)cc4)cc3[C@H]21`, the call was inactive.

For `C[C@H](CO)N1C[C@H](C)[C@@H](CN(C)Cc2ccc(-c3ccccc3)cc2)Oc2ccc(NC(=O)CCCN(C)C)cc2C1=O`, the molecule was called inactive.

On to `CO[C@H]1CN(C)C(=O)c2cc(NC(=O)Nc3ccc(Cl)c(Cl)c3)ccc2OC[C@@H](C)NC[C@H]1C`, for which the result was inactive.

Take `O=C(Nc1ccccc1F)N1C[C@@H]2[C@H](c3ccccc31)[C@@H](CO)N2C(=O)C1CC1`: the outcome was inactive.

On to `CCc1ccc(NC(=O)CSc2nnc(-c3ccco3)o2)cc1`, for which the call was inactive.

For the molecule `COC(=O)C[C@@H]1CC[C@@H]2[C@H](COc3ccc(NC(=O)Cc4cccs4)cc3C(=O)N2C)O1`, the molecule was called inactive.

As to `N#Cc1ccc(-c2ccc3c(c2)[C@H]2[C@H](CCN2S(=O)(=O)c2cccc(F)c2)[C@@H](CO)N3)cc1`, the call was inactive.

Consider `O=C(Nc1ccccc1F)N1C[C@H]2[C@@H](c3ccccc31)[C@@H](CO)N2C(=O)C1CC1`, for which the molecule was called inactive.

For `Cc1c(NC(=O)c2ccc3nsnc3c2)cccc1[N+](=O)[O-]`, the outcome was inactive.

Regarding `Cc1ccc(Nc2nnc(SCc3ccccc3)s2)cc1`, the result was inactive.

Regarding `C[C@@H](O)C#Cc1ccc2c(c1)O[C@@H](CN(C)C)[C@@H](C)CN([C@@H](C)CO)S2(=O)=O`, the call was inactive.

Regarding `C[C@H](O)C#Cc1ccc2c(c1)O[C@@H](CN(C)C)[C@H](C)CN([C@@H](C)CO)S2(=O)=O`, the call was inactive.

As for `O=c1c2cc(N3CCOCC3)ccc2[nH]c(=S)n1Cc1ccc(Cl)cc1`, the outcome was inactive.

On to `CO[C@H]1CN(C)C(=O)c2ccc(NC(=O)Nc3cc(Cl)cc(Cl)c3)cc2OC[C@H](C)NC[C@@H]1C`, for which the call was inactive.

Consider `Cc1ccc(N(CC(=O)NCc2ccco2)S(=O)(=O)c2ccccc2)cc1`, for which the molecule was classed as inactive.

Consider `C[C@H]1CN([C@@H](C)CO)C(=O)c2cc(-c3ccccc3)cnc2O[C@H]1CN(C)Cc1ccccc1`, for which the molecule was called inactive.

In the case of `CC1OC(CC(=O)O)CC2=C1C(=O)c1c(O)cccc1C2=O` (configuration not stated), the result was inactive.

Regarding `COc1cccc(S(=O)(=O)N2CC[C@@H]3[C@H]2c2cc(-c4ccc(C#N)cc4)ccc2N[C@@H]3CO)c1`, the molecule was called inactive.

As to `C[C@H](CO)N1C[C@H](C)[C@H](CN(C)Cc2ccc(-c3ccccc3)cc2)Oc2ccc(NC(=O)CCCN(C)C)cc2C1=O`, the call was inactive.

As for `CC(=O)Nc1cccc(-c2ccnc3c2CC(C)(C(=O)Nc2cccc(C(F)(F)F)c2)O3)c1` (configuration not stated), the outcome was inactive.

Turning to `COC(=O)C[C@@H]1CC[C@@H]2[C@@H](COc3ccc(NC(=O)Cc4cccs4)cc3C(=O)N2C)O1`, the result was inactive.

As for `CCOc1cccc(C(=O)Nc2ccc(N(CC)CC)cc2)c1`, the molecule was classed as inactive.

With `Cc1cccc(NC(=O)c2ccc(S(=O)(=O)N3CCCCC3)cc2)n1`, the outcome was inactive.

Turning to `COCC(=O)Nc1ccc2c(c1)C(=O)N(C)[C@H]1CC[C@H](CC(=O)NCc3ccccc3Cl)O[C@@H]1CO2`, the outcome was inactive.

For the molecule `Cc1cccc(NC(=O)Nc2ccc(S(=O)(=O)Nc3onc(C)c3C)cc2)c1`, the outcome was inactive.

Take `C[C@@H]1CN([C@H](C)CO)C(=O)c2cccc(NC(=O)Nc3ccc(C(F)(F)F)cc3)c2O[C@@H]1CN(C)C(=O)Nc1cccc2ccccc12`: the outcome was inactive.

On to `C[C@@H]1CN([C@@H](C)CO)C(=O)c2cc(-c3ccccc3)cnc2O[C@H]1CN(C)C(=O)c1cccc(F)c1`, for which the call was inactive.

On to `CC(C)NC(=O)N(C)C[C@H]1Oc2ccc(NC(=O)CCN3CCOCC3)cc2C(=O)N([C@H](C)CO)C[C@@H]1C`, for which the result was inactive.

On to `COCC(=O)Nc1ccc2c(c1)C(=O)N(C)[C@H]1CC[C@@H](CC(=O)NCc3ccccc3Cl)O[C@H]1CO2`, for which the outcome was inactive.

For `C[C@@H]1CN([C@@H](C)CO)C(=O)c2cc(NC(=O)CCCN(C)C)ccc2O[C@@H]1CN(C)Cc1ccc(-c2ccccc2)cc1`, the molecule was classed as inactive.

As to `C[C@H]1CN([C@@H](C)CO)C(=O)c2cc(NC(=O)C3CCCCC3)ccc2O[C@@H]1CN(C)Cc1ccc(-c2ccccc2)cc1`, the call was inactive.

With `CO[C@@H]1CN(C)C(=O)c2ccc(NC(=O)c3ccc(-c4ccccc4)cc3)cc2OC[C@@H](C)NC[C@H]1C`, the molecule was classed as inactive.
